From PubChem BioAssay (NCI)
The panel holds about 83,000 compounds, 20% with a hit somewhere; the sample as a whole holds those more often.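 Treatment: one concentration, 48 hours, 96-well format. Scoring: percent growth, with anything below 10 considered active.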 Values without a mark were called inactive. Active and inactive are the calls of the source.

Tests used:
Assay in all cases: NCI-60 one-dose screen, 48 h (100 = growth as untreated, 0 = no growth, -100 = all killed)
Details in all cases: 10 µM unless noted
[1] = test system: DU-145 prostate
[2] = test system: K-562 leukemia
[3] = test system: MALME-3M melanoma
[4] = test system: MDA-MB-231 breast
[5] = test system: RXF 393 renal
[6] = test system: SF-268 CNS
[7] = test system: SF-295 CNS
[8] = test system: SF-539 CNS
[9] = test system: UACC-257 melanoma
[10] = test system: M14 melanoma

| SMILES | growth [1] | growth [2] | growth [3] | growth [4] | growth [5] | growth [6] | growth [7] | growth [8] | growth [9] | growth [10] |
| --- | --- | --- | --- | --- | --- | --- | --- | --- | --- | --- |
| CCOC(=O)C1=C(C)NC(C)=C(C(=O)OCC)C1(C)C | 123% | 89.9% | 111% | 98.8% | 98.1% | 110% | 117% | 91.7% | 96.3% | 109% |
| O=C1/C(=C/c2ccccc2)Oc2ccc(O)c(I)c21 | 111% | 99.5% | 101% | 81% | 108% | 82.6% | 104% | 87.7% | 96.6% | 98.5% |
| C=C1C(=O)O[C@H]2[C@H]1CC/C(Cn1cc(CNC(=O)/C=C/c3c[nH]c4ccccc34)nn1)=C\CC[C@@]1(C)O[C@@H]21 | 103% | 23.6% | 98% | 99.7% | 84% | 93.5% | 93.3% | 80.4% | 74.9% | 84.3% |
| CN1CCN(Cc2ccc(NC(=O)c3nc4ccc5[nH]ncc5c4c4c3CCC4)cc2C(F)(F)F)CC1 | -90.1% (active) | -46.6% (active) | -55% (active) | -84.3% (active) | 67.9% | 98.2% | 99.8% | -96% (active) | -64.5% (active) | -84.5% (active) |
| CC(=O)Nc1scc[n+]1Cc1ccccc1 | 118% | 99.1% | 130% | 115% | 98.3% | 110% | 105% | 104% | 107% | 98.5% |
| CC(=O)Oc1csc(N(C(C)=O)c2cc(C(=O)O)cc(C(=O)O)c2)n1 | 97.4% | 102% | 87.9% | 89.2% | 95.8% | 92.9% | 96.4% | 89.6% | 92.8% | 84.5% |
| CCN1CCN(CC(=O)N2c3cccc4cccc(c34)N(C(=O)CN3CCN(CC)CC3)C2c2cn(-c3ccccc3)nc2-c2cccc([N+](=O)[O-])c2)CC1 | 28.3% | -52.9% (active) | -91.3% (active) | -66.1% (active) | 3.79% (active) | 16.6% | -50.3% (active) | -89.2% (active) | -83.1% (active) | -81.6% (active) |
| CCCCN(CCCC)C(=O)CC | 112% | 101% | 124% | 114% | 128% | 105% | 109% | 112% | 129% | 111% |
| COc1ccc(Nc2[nH]n3c(=O)cc(C)nc3c2C(N)=O)c(OC)c1 | 112% | 101% | 126% | 84.9% | 98.1% | 97.8% | 102% | 91.2% | 85.1% | 106% |
| CCCCCCCCCCCCCCCCCCNC(=O)[C@H]1CSC(c2cccs2)N1 (stereo not given in full) | 53.3% | -27.7% (active) | -78.4% (active) | -93.5% (active) | -90.9% (active) | -65.7% (active) | 66.5% | -49.6% (active) | -17.7% (active) | -84.8% (active) |
| Cc1ccc(/C=C2\CN(C(=O)CCN3CCC(=NO)CC3)C/C(=C\c3ccc(C)cc3)C2=O)cc1 | 21.6% | 4.38% (active) | -27.6% (active) | -13.8% (active) | -77.7% (active) | 12.9% | -1.83% (active) | -18% (active) | 44.9% | 5.63% (active) |
| Oc1ccc(Cl)cc1-c1cc(-c2ccc(F)cc2)n[nH]1 | 75.9% | 63.2% | 77.8% | 27.3% | 73.4% | 63.6% | 49.2% | 90.1% | 96.6% | 76.6% |
| COc1cccc(-c2nc3sccn3c2-c2ccnc(NCCCNS(=O)(=O)c3ccc(F)cc3)c2)c1 | 34% | 17.8% | 39.6% | 57.4% | 63.2% | 41.2% | 18.6% | 67.2% | 35.6% | 25.7% |
| C/C=C/C1=CN2C(=O)c3cc(OC4OC(C)C(NC)C(C)(O)C4O)c(C)cc3N=C[C@@H]2C1 (stereo not given in full) | -18.6% (active) | 5.83% (active) | -43% (active) | 15.7% | -44.9% (active) | -28.8% (active) | -23.1% (active) | -44.9% (active) | -1.62% (active) | -60.5% (active) |
| O=C(c1ccccc1)C1OC1c1ccc([N+](=O)[O-])cc1 (stereo not given) | 67.9% | 32.6% | 83.6% | 78.4% | 77.8% | 79.2% | 97% | 96.5% | 68.1% | 48.2% |
| CC(C)(C)n1cc(-c2ccnc(NCCCNS(=O)(=O)c3ccc(Cl)cc3)c2)c(-c2cccc(O)c2)n1 | 13.1% | -23.3% (active) | -44.5% (active) | -24.4% (active) | -12% (active) | 20.7% | -45% (active) | -26.1% (active) | -39.3% (active) | -23.2% (active) |
| O=C(Nc1ccc2c(c1)OCO2)C(=O)c1c[nH]c2cc(F)ccc12 | 34.5% | 26.4% | 73% | 25.6% | 75.4% | 47.6% | 24.2% | 56.1% | 64.4% | 29.9% |
| C=C1CCC2C(C)(CO)C(O)CCC2(C)C1CC(NCc1ccccc1)C1=CCOC1=O (stereo not given) | 104% | 101% | 100% | 99.6% | 103% | 86.5% | 111% | 101% | 102% | 97.3% |
| Nc1nc(Nc2cc(Cl)cc(Cl)c2)nn1S(=O)(=O)c1ccc2ccccc2c1 | 47.7% | 41.5% | 63% | 35.3% | 30.6% | 52.4% | 93.6% | 83.5% | 83.3% | 78.4% |
| O=C(Nc1ccncc1)C(=O)c1cn(S(=O)(=O)c2ccc(Br)cc2)c2ccccc12 | 62.6% | 26.5% | 49.6% | 43% | 60.1% | 52.2% | 29.6% | 43.8% | 69.4% | 31.6% |
| CCCCCCCCN(CCCCCCCC)CCCCCCNc1cc(OC)cc2cccnc12 | 27.4% | 80.1% | 61.7% | 52% | 108% | 83.4% | 109% | 111% | 18.2% | -1.6% (active) |
| COc1ccc(C2C(C#N)=C(N)Oc3c2ccc2ccccc32)cc1 (stereo not given) | 78.4% | 19.6% | 47.9% | 31.2% | 36.5% | 50.5% | 24.2% | 25.6% | 75.1% | 30.2% |
| CC(C)(C)Nc1c(-c2cccs2)nc2ncccn12 | 105% | 86.5% | 99.9% | 108% | 98.9% | 97.5% | 99.5% | 97.5% | 90.5% | 106% |
| CCOC(=O)c1c(/N=C2\SC(=O)/C(=C\C(=O)OC)N2NC)sc2c1CCN(C(=O)OCC)C2 | 101% | 99.9% | 101% | 100% | 106% | 96.2% | 98.7% | 96.9% | 101% | 91.7% |
| Cc1cc(N/N=C/c2nc(-c3ccccc3)oc2C)c2cc(Cl)ccc2n1 | -31.3% (active) | -29.3% (active) | -88.9% (active) | -95.1% (active) | -88.3% (active) | -60.3% (active) | -85% (active) | 8.72% (active) | 106% | -87.4% (active) |
| O=c1[nH]c2ccc(Br)cc2c2c1C(c1ccc(Cl)cc1)c1c(ncn3nc(-c4ccco4)nc13)O2 (stereo not given) | 90% | 80% | 77.5% | 48.6% | 59.1% | 74.3% | 87.9% | 65.5% | 98.3% | 74.9% |
| CC[N+](CC)=c1cc2oc3cc(N(C)C)ccc3nc-2cc1C | 73.8% | 55.2% | -25.5% (active) | 8.42% (active) | 81.7% | 2.86% (active) | 17.7% | 22.2% | -28% (active) | 18.2% |
